Screening data (PubChem)
A selection: hits, their analogues and other compounds. The true share with any hit is near 2.6%.
Cruzain inh noDet – inhibitors of Trypanosoma cruzi cruzain without detergent; P25779; Potency, µM, without a hit: max response, negative = inhibition, most hits filed as inhibitors; AID 1476; 2.3% of 200,000 active; purified cruzain, Z-FR-AMC fluorescence, no detergent;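 also: plate controls were enzyme without inhibitor for no effect and buffer without enzyme for full effect; nearly all actives have a fitted effect of over 40% in size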
Target sequence (P25779 123-467 limits assumed): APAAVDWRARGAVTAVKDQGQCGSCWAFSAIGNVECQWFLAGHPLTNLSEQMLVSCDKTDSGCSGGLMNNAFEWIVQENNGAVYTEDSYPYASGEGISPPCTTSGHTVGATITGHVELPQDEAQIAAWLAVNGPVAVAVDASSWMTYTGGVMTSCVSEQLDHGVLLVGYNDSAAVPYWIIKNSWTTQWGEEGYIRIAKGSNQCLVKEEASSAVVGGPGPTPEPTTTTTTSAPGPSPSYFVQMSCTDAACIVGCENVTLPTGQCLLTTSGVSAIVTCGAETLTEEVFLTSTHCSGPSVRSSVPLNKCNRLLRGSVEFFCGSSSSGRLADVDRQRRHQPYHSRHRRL
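Detergent-free condition (0.00005% Triton X-100) in acetate buffer pH 5.5 with DTT. 1.5 nM enzyme and compound were pre-mixed 15 min, then 2 uM Z-FR-AMC substrate added; reaction progress from fluorescence change between first and third reads (60 s).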
Cruzain Triton – inhibitors of Trypanosoma cruzi cruzain with detergent; P25779; purified cruzain, Z-FR-AMC fluorescence, 0.01% Triton; Potency, µM, for inactives: max response, negative = inhibition, most hits filed as inhibitors; 0.43% of 200,000 active; AID 1478;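 also: plate controls were neutral wells for no effect and buffer without enzyme for full effect; nearly all actives have a fitted effect of over 40% in size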
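Enzyme 1.5 nM, Z-FR-AMC 2 uM, NaOAc 100 mM pH 5.5, DTT 5 mM, Triton X-100 0.01%; 15 min RT compound preincubation; kinetic ex360/em450, 60 s delta.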
* = called active by the depositor; ? = inconclusive; ! = a repeat was not active. Calls follow the shape of the dose curve; as a rule, active = well fitted curve in the direction sought with a large enough effect; inconclusive = small, poorly fitted or top-dose-only effect, or another doubt; inactive = no such curve, though single readings can be large; an effect the other way counts as inactive or inconclusive. Potency is read from the fitted curve at half-maximal effect.

SMILES	Cruzain inh noDet	Cruzain Triton
CCc1ccc(Nc2cc(C(=O)NCCCN(C)c3ccccc3)c3ccccc3n2)cc1	0.9%	0.2%
O=C(Nc1cccc(C(=O)N2CCN(c3ccccc3F)CC2)c1)c1nsc2ccccc12	?	-1.3%
COc1ccc(/C=N/n2cc(-c3ccc(OC)cc3)nc2N)cc1	31.6µM*	-8.2%
O=C1NC(=S)N/C1=C\c1cccc([N+](=O)[O-])c1	?	-3.1%
CCOC(=O)c1ccc(NC(=O)c2ccc(NC(=O)c3ccccc3)cc2)cc1	-15.8%	4.8%
COc1ccc(Cl)cc1-n1c(/C=C/c2cccc3ccccc23)nc2ccccc2c1=O	31.6µM*	0.5%
O=C(Nc1ccc(Cl)c(S(=O)(=O)Nc2ccccc2Cl)c1)c1cccs1	-24.0%	-4.7%
COc1cccc(-n2ccn(CC(=O)Nc3ccccc3F)c(=O)c2=O)c1	3.0%	-3.8%
Cc1ccc(CNC(=O)C(C)n2nc(C)c3sc4ccccc4c3c2=O)cc1 (stereo unspecified)	3.98µM*	-4.6%
COc1cc(NC(=O)CN2C(=O)CCc3cc(Br)ccc32)cc(OC)c1OC	?	-2.9%
CCOC(=O)c1c(-c2ccc(F)cc2)csc1NC(=O)c1c(-c2ccccc2)noc1C	-48.9%	-5.4%
COc1ccc(S(=O)(=O)Nc2ccc(-c3cn4c(C)csc4n3)cc2)cc1	25.1µM*	-3.6%
O=C(Nc1ccc(O)c(-c2nc3ccccc3o2)c1)c1ccc(Br)cc1	-2.4%	0.5%
Cc1ccc(NC(=O)Cn2c(-c3nonc3N)nc3ccccc32)c(Br)c1	-8.4%	0.1%
CCC(C)n1c(SCc2ccc(F)cc2Cl)nc2ccsc2c1=O (stereo unspecified)	22.5%	2.4%
COc1ccc(NC(=O)CCn2cnnn2)cc1	-1.9%	2.2%
Nc1nc2nccc(-c3ccc(Cl)cc3)n2n1	-75.2%	25.1µM*
COc1ccc([N+](=O)[O-])cc1C1NN=C(c2ccccc2O)S1 (stereo unspecified)	20µM*	-0.5%
CC(C)c1c(C#N)c(N)nc(SCC(=O)c2cc3ccccc3oc2=O)c1C#N	-37.3%	1.1%
COc1cc2c(cc1NC(=O)C(C)N1CCN(S(=O)(=O)c3ccc(C)c(C)c3)CC1)oc1ccccc12 (stereo unspecified)	7.94µM*	1.8%
O=C(N/N=C/c1c[nH]c2ccccc12)c1cc(-c2ccc(-c3ccccc3)cc2)n[nH]1	7.94µM*	-6.2%
Cc1ccc(NC(=O)CSc2nnc(COc3ccc(Cl)cc3)o2)cc1	1.8%	-5.7%
Cc1cc2ccc(=O)oc2cc1OC[C@@H](O)C(C)(C)O	39.8µM*	-15.7%
Cc1noc(-c2ccccc2OCC(=O)Nc2ccccc2[N+](=O)[O-])n1	2.8%	-2.6%
Cc1ccc(OCC(=O)Nc2cc3nn(-c4ccccc4)nc3cc2C)cc1	-1.6%	0.0%
SMILES	Cruzain inh noDet	Cruzain Triton
CSc1ccc(/C=C(/NC(=O)c2ccc(C)cc2)C(=O)Nc2cccc(F)c2)cc1	20µM*	-1.4%
C=CCn1c(SCC(=O)Nc2cccc3ccccc23)nnc1-c1cnccn1	-12.0%	-8.7%
CCN(CC)c1ccc(/C=N/NC(=O)c2cccc(S(=O)(=O)Nc3ccccc3OC)c2)c(O)c1	20µM*	-3.8%
O=C(NCC(c1ccco1)S(=O)(=O)c1ccc(Cl)cc1)c1ccccc1F (stereo unspecified)	-10.7%	-1.3%
CCn1c(C)c(/C=N/Nc2nc3ccccc3s2)c2ccccc21	12.6µM*	-0.8%
CC(=O)c1cccc(NC(=O)c2sc(-n3nc(C)c(Cc4ccc5c(c4)OCO5)c3C)nc2C)c1	-3.9%	1.2%
CCOC(=O)c1noc2ncn(CC(=O)Nc3ccc(F)cc3Cl)c(=O)c12	3.0%	-1.6%
COc1ccc(C2=Nn3c(nc4sc(C(=O)Nc5cccc(C)c5)c(C)c4c3=O)SC2)cc1	20.3%	-1.2%
Cc1ccccc1-c1cc(C(=O)Nc2sc(C)c(C)c2C(N)=O)c2ccccc2n1	20µM*	-15.0%
Cc1ccc(N2C(=O)CS(=O)(=O)C23C(=O)N(Cc2ccccc2F)c2ccccc23)cc1Cl (stereo unspecified)	1.26µM*	-4.6%
O=c1c2[nH]c3ccc(Cl)cc3c2ncn1CCN1CCCCC1	-11.8%	-4.8%
Cc1ccc(NS(=O)(=O)c2ccc(-c3cnc(C4CC4)o3)cc2)cc1N(C)C	9.9%	-11.8%
CC(=O)N1c2ccc(S(=O)(=O)NCC3CCC(C(=O)Nc4cccc(F)c4)CC3)cc2CC1C (stereo unspecified)	11.8%	-2.0%
CSc1nc(C)c(C(=O)Nc2ccccc2)c(C)c1C#N	-2.1%	-0.2%
COc1cccc(/C=N/N2C(=O)CSC2=S)c1O	-28.5%	?
Cc1nn(-c2ccccc2)c(N2CCCC2)c1/C=N/NC(=O)c1cc(-c2ccccn2)nc2ccccc12	5.9%	-5.5%
Cc1ccc(CNC(=O)Cn2c(=O)n(-c3cccc(Cl)c3)c(=O)c3sc4ccccc4c32)cc1	12.6µM*	-3.0%
Cc1ccc(Cn2ccc(NC(=O)c3cc(-c4ccccc4)on3)n2)cc1	3.2%	-4.2%
COCCNC(=O)CCn1c(=O)c2cc(OC)c(OC)cc2n(CC(=O)Nc2ccccc2OC)c1=O	-8.2%	0.9%
CCOc1ccccc1NC(=O)C1CCN(S(=O)(=O)c2ccccc2)CC1	-15.1%	-4.1%
CCn1c(NC(=O)C2CCCCC2)nc2ccccc21	-25.1%	-4.5%
CN(C)c1ccc(C(CNS(=O)(=O)c2ccc(F)cc2)N2CCCC2)cc1 (stereo unspecified)	9.4%	1.2%
CCCCN(C(=O)c1cccc(S(=O)(=O)N2CCCCC2)c1)C1CCS(=O)(=O)C1 (stereo unspecified)	13.5%	-1.7%
CCCS(=O)(=O)c1nc(S(=O)(=O)c2ccc(C)cc2)c(NCc2ccccc2)s1	-10.9%	-4.6%
COc1ccc(-c2ccc(-c3cc(=O)oc4cc(C)cc(C)c34)cc2)cc1	?	0.1%
SMILES	Cruzain inh noDet	Cruzain Triton
COc1ccc(C(=O)Nc2ccc3c(c2)Cc2ccccc2-3)cc1	10µM*	5.6%
Cn1c(N)c(N2CCCCC2)c(=O)n(CC(=O)Nc2ccc(Cl)c(Cl)c2)c1=O	-4.0%	-0.9%
O=c1n(Cc2ccc([N+](=O)[O-])cc2)c2ccccc2c2nc(-c3ccccc3)nn12	9.0%	3.4%
CCCCCn1c(N2CCN(c3cccc(Cl)c3)CC2)nc2c1c(=O)[nH]c(=O)n2C	?	-12.9%
CCCOc1ccc(C2c3c(-c4ccccc4O)n[nH]c3C(=O)N2CCc2ccccc2)cc1OCC (stereo unspecified)	12.6µM*	-2.4%
CSc1ccc(C2C(C#N)=C(N)N(c3ccccc3)C3=C2C(=O)CCC3)cc1 (stereo unspecified)	15.8µM*	-8.9%
Cc1ccc2c(c1)C(c1ccccc1)N(C(=O)c1ccccc1F)CC(=O)N2 (stereo unspecified)	13.8%	-1.6%
COc1ccc(NS(=O)(=O)c2ccc3nc(COc4cccc5ccccc45)[nH]c3c2)cc1	31.6µM*	-2.4%
O=C(Nc1c(C(=O)c2ccccc2)oc2ccccc12)c1cc(-c2ccccc2O)n[nH]1	12.6µM*	-3.6%
O=C1CSC(c2cn(-c3ccccc3)nc2-c2cc3ccccc3oc2=O)N1Cc1ccccc1 (stereo unspecified)	?	28.2µM*
COc1ccc(CNC(=O)CCc2c(C)nn(-c3ccc(N4CCOCC4)nn3)c2C)cc1	-10.6%	-1.1%
COc1ccc(/C=C\C(=O)Oc2cccc(/C=N/NC(=O)Cc3ccc(OC)c(OC)c3)c2)cc1	11.2%	-10.3%
Cc1ccccc1Nc1nc(CSc2nnnn2-c2ccccc2)cs1	20µM*	1.0%
Cc1cc(C)cc(-n2c(SCC(=O)NCc3ccc(F)cc3)nc3c([nH]c4ccccc43)c2=O)c1	5.3%	-0.9%
COc1ccc(C2CC(c3ccccc3)=NN2C(=O)COC(=O)CNC(=O)c2ccccc2)cc1 (stereo unspecified)	10µM*	8.91µM*
